Assay [1] in a line: NCI Yeast Anticancer Drug Screen. Data for the rad50 strain (AID 155).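 Note: 0% = growth of vehicle-only cultures of the same strain.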 As to conditions: S. cerevisiae rad50 strain growth inhibition; at 50.0 µM; hits give high values. Summed up: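 Compounds were tested on a yeast strain with an engineered DNA damage repair alteration; the reported value is growth inhibition normalised to vehicle treatment.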
The nature of assay [2]: NCI Yeast Anticancer Drug Screen. Data for the mec2-1 strain (AID 157). The settings on record: S. cerevisiae mec2-1 strain, at 50.0 µM, hits give high values. Summed up: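 Using mec2-1 yeast: add compound, measure growth, express inhibition versus vehicle-treated cultures.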
Assay [3] is described as follows: NCI Yeast Anticancer Drug Screen. Data for the sgs1 mgt1 strain (AID 161).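 Note: 0% = growth of cultures given vehicle only.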 The settings on record: S. cerevisiae sgs1 mgt1 strain, at 50.0 µM, hits give high values. The method in brief: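 Compounds are added to genetically altered yeast, and growth is compared with cultures given vehicle alone to give percent inhibition.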
A short description of assay [4]: NCI Yeast Anticancer Drug Screen. Data for the cln2 rad14 strain (AID 165).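 Note: 0% = growth equal to vehicle treated cultures.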 As to conditions: S. cerevisiae cln2 rad14 strain, at 50.0 µM, hits give high values. The method in brief:
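Yeast strain cln2 rad14, bearing defects in cell cycle control and DNA repair, serves as the test system; values reflect growth inhibition compared with vehicle.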

Assay [5] can be described thus: NCI Yeast Anticancer Drug Screen. Data for the bub3 strain (AID 167). As to conditions: S. cerevisiae bub3 mutant strain, at 50.0 µM, hits give high values. The method in brief:
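Growth of a checkpoint-deficient yeast mutant is measured after compound exposure. Values represent inhibition relative to vehicle.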

Assay [6] in a line: NCI Yeast Anticancer Drug Screen. Data for the mlh1 rad18 strain (AID 175). As to conditions: S. cerevisiae mlh1 rad18 strain growth inhibition; at 50.0 µM; hits give high values. Summed up:
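Steps: expose repair-defective yeast to compound; measure growth; express inhibition against vehicle-treated controls.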

SMILES strings stand for the structures. This is part of a sample that, as a whole, favours compounds with a hit. Of some 79,000 tested, about 15% had one in any assay. Values without a mark were called inactive. Activity calls are given as the source filed them. Cut-off read from the data, not from the text of the source: active = growth inhibition above about 70%; inactive = the rest. Where a SMILES comes first, the peptide text is derived from it. [ ]: non-standard residue; d: D form. The star is where a group is joined. Cbz = O=C(OCc1ccccc1)*; Aib = CC(C)(N)C(=O)O

As to `Cc1c(Cl)cccc1NC(=O)Nc1ccccc1F`, the growth inhibition in assay [1] is 14.2%; in assay [2], 7.65%; in assay [3] it was 15.2%; in assay [4], 19.2%; in assay [5], 28.4%; in assay [6] it was 17.4%.
For the compound `CN(C)C=Nc1ccc(F)cc1`, the growth inhibition in assay [1] was -16.1%; in assay [2], -5.6%; in assay [3], -11.4%; in assay [4], -20.1%; in assay [5], -1.8%; in assay [6] it was -2.1%.
`CCOC(=O)c1c(SC(=O)c2ccc(OC)cc2)n(-c2ccccc2)c(=S)n(-c2ccccc2)c1=O`: the growth inhibition in assay [1] is 16.2%; in assay [2], 0.75%; in assay [3], 3.75%; in assay [4] it was 8.55%; in assay [5], 16.8%; in assay [6] it was 12.8%.
For the compound `CC(CCl)CC#N` (stereo unspecified), the growth inhibition was -5.6% in assay [1]; -19.1% in assay [2]; 7.9% in assay [3]; 13.1% in assay [4]; -10% in assay [5]; -1.1% in assay [6].
For `O=C1Oc2ccccc2CC1C(=O)c1ccc(Cl)cc1` (stereo unspecified), the growth inhibition in assay [1] was -7.75%; in assay [2], -0.25%; in assay [3] it was 8.95%; in assay [4] it was -61.1%; in assay [5] it was -21.4%; in assay [6], 7.75%.
On to `CC(C)(NC(=O)C(C)(C)NC(=O)OCc1ccccc1)C(=O)O` (Cbz-[Aib]-[Aib]-OH), for which the growth inhibition is 6.05% in assay [1]; -3.6% in assay [2]; 3.9% in assay [3]; 14.1% in assay [4]; 0.25% in assay [5]; -64.5% in assay [6].
Turning to `Cn1c(=N)n(CC(=O)NC23CC4CC(CC(C4)C2)C3)c2ccccc21`, the growth inhibition in assay [1] was 11.8%; in assay [2] it was -15.4%; in assay [3], -26.9%; in assay [4] it was 2.75%; in assay [5], 2.2%; in assay [6], -11.6%.
Consider `COc1ccccc1NC(C)=O`, for which the growth inhibition is 8.15% in assay [1]; 5.8% in assay [2]; 0.15% in assay [3]; 6% in assay [4]; 11.4% in assay [5]; -30.4% in assay [6].
For the compound `Cc1ccc(C)c(NC(=O)C(=O)C(C#N)c2c(Cl)cccc2Cl)c1` (stereo unspecified), the growth inhibition was -23.2% in assay [1]; 16.5% in assay [2]; 44.5% in assay [3]; -24.4% in assay [4]; 6.35% in assay [5]; 28.9% in assay [6].
For the compound `O=C1C2ON3c4ccccc4C(=O)C3(c3ccccc3)C2C(=O)N1c1ccccc1` (stereo unspecified), the growth inhibition in assay [1] is -40.9%; in assay [2], -31.3%; in assay [3] it was -63%; in assay [4] it was -14.3%; in assay [5], -37%; in assay [6], -49%.
Take `Nc1cc(N)cc([N+](=O)[O-])c1`: the growth inhibition in assay [1] was -9.75%; in assay [2], -16.4%; in assay [3], -8%; in assay [4], -13.7%; in assay [5] it was 8.8%; in assay [6], 15.2%.
For the compound `COc1ccc(C(C)OC)cc1OC` (stereo unspecified), the growth inhibition was -15% in assay [1]; -22.2% in assay [2]; 15.6% in assay [3]; -16.6% in assay [4]; 8.7% in assay [5]; -8.75% in assay [6].
Turning to `CC(=O)c1cccc(NC(=O)Nc2cccc(O)c2)c1`, the growth inhibition in assay [1] was 4.5%; in assay [2] it was 19.9%; in assay [3] it was -5.35%; in assay [4], 7%; in assay [5] it was 56.1%; in assay [6], -0.25%.
Regarding `c1ccc2c(c1)NCCOCCNc1ccccc1OCCNCCO2`, the growth inhibition was -1.5% in assay [1]; 36.5% in assay [2]; 14.1% in assay [3]; -4.1% in assay [4]; 30.1% in assay [5]; 6.75% in assay [6].
With `S=C(Nc1ccccc1)Nc1nc(-c2ccccc2)c(N=Nc2ccc(Cl)cc2)s1`, the growth inhibition was 42.5% in assay [1]; 2.6% in assay [2]; 22.2% in assay [3]; 18.6% in assay [4]; -0.85% in assay [5]; 9.45% in assay [6].
Consider `CN(C(=O)c1ccc(Cl)c(Cl)c1)C(c1ccco1)P(=O)(c1ccccc1)c1ccccc1` (stereo unspecified), for which the growth inhibition in assay [1] was 54%; in assay [2], 46.2%; in assay [3] it was 78.4% (active); in assay [4], 17.2%; in assay [5] it was 50.4%; in assay [6] it was 45.9%.
As for `Cc1ccc(NC(=O)CCC(NS(=O)(=O)c2ccc(C)cc2)C(=O)O)cc1` (stereo unspecified), the growth inhibition in assay [1] was 26.4%; in assay [2], 17.5%; in assay [3] it was 25.6%; in assay [4] it was 18.6%; in assay [5] it was -1.1%; in assay [6] it was 42.1%.
Regarding `Cc1ccc(Cl)cc1NC(=O)C(Br)C(Br)C(=O)O` (stereo unspecified), the growth inhibition in assay [1] was 93.2% (active); in assay [2] it was 99.4% (active); in assay [3], 99.5% (active); in assay [4] it was 90.2% (active); in assay [5], 99% (active); in assay [6], 98.8% (active).
As to `COc1ccc(/C=N/NC(=O)NCCNCCO)cc1`, the growth inhibition in assay [1] is -16.6%; in assay [2], -31.8%; in assay [3], -32.8%; in assay [4] it was -13.7%; in assay [5], -39.5%; in assay [6], -17.2%.
For `FC12CCC(c3ccccc3)(CC1)CC2`, the growth inhibition in assay [1] was 11.8%; in assay [2] it was -8.55%; in assay [3] it was -4%; in assay [4], -30.1%; in assay [5] it was -3.5%; in assay [6], -7.4%.
`Cc1cc(=O)oc2cc(OCc3ccccc3)cc(O)c12`: the growth inhibition in assay [1] was 22.8%; in assay [2] it was 4.2%; in assay [3], 21.8%; in assay [4], -3.3%; in assay [5] it was 6.45%; in assay [6], 12.8%.

(Values after PubChem BioAssay (NCI).)
